From PubChem BioAssay (Tox21) come the findings set out here.

Records with an inconclusive call do not appear. Calls of active or inactive are those of the source. Unless noted, calls follow the shape of the full dose curve.

Test [1] in a line: qHTS assay to identify small molecule antagonists of the sonic hedgehog signaling (Shh) pathway (AID 1259369). Also: nearly all actives have a fitted effect of over 45% in size. Also: potency is read from the fitted curve at half-maximal effect. The note with it: NIH/3T3 Gli1-Luc reporter, Shh antagonist, luminescence 24 h; series mostly up to 92.4 µM. Put shortly: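 Inhibition of Shh signalling is measured as reduced Gli1-response-element firefly luciferase output in an NIH/3T3-derived stable reporter clone stimulated with conditioned medium for 24hr.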

The target in test [2] is Estrogen receptor beta (Homo sapiens) (UniProt Q92731). As to the kind of experiment: qHTS assay to identify small molecule antagonists of the estrogen receptor beta (ER-beta) signaling pathway (AID 1259378; active = well fitted inhibition curve with a large enough effect in the signal ratio in the repeat runs, not every such curve was filed as active; the % refers to the signal ratio; also: potency is read from the fitted curve at half-maximal effect). The note with it: ER-beta-UAS-bla HEK293T, beta-lactamase FRET ratio, 16 h; series mostly up to 92.4 µM. In a few lines: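 ER-beta-UAS-bla HEK293T (GripTite) cells in 2% charcoal-stripped FBS medium were preincubated 6 hr at 37C, dosed with compound, then stimulated with 1 nM E2 (final) for 16 hr; beta-lactamase reporter read by B/G FRET fluorescence after 2 hr substrate loading.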
Estrogen receptor beta (Homo sapiens), sequence (Q92731 whole entry, looked up): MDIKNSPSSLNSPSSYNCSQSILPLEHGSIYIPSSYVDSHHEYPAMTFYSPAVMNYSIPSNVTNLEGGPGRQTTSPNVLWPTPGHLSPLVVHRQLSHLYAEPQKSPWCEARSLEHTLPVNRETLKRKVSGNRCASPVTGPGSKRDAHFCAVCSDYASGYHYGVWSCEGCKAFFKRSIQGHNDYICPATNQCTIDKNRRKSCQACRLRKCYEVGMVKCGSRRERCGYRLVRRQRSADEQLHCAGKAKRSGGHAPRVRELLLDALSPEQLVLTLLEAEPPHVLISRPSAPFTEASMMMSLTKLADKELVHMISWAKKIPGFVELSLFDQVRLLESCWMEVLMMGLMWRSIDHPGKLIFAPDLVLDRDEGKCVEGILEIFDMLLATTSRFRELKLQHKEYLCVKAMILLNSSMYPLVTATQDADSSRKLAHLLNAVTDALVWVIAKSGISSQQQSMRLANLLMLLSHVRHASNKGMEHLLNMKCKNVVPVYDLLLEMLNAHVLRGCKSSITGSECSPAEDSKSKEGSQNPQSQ

Test [3] in a line: qHTS assay to identify small molecule agonists of the androgen receptor (AR) signaling pathway in the presence of an antagonist - cell viability counter screen (AID 1259379; active = well fitted curve in the direction sought with a large enough effect in the repeat runs; an effect the other way counts as inactive or inconclusive;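 also: MDA-kb2 human breast cancer cells carrying an MMTV luciferase reporter; nearly all actives have a fitted effect of over 25% in size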). The following applies: MDA-kb2 viability, CellTiter-Fluor, 16 h; series mostly up to 92.4 µM. Put shortly: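 Fluorescence from CellTiter-Fluor, added after 15 hr and read 1 hr later, gave cell viability. Cells were MDA-kb2 exposed to compounds (15 concentrations) in the presence of 3.0uM nilutamide at 37C, 0% CO2.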

Test [4] is described as follows: qHTS assay to identify small molecule agonists of the estrogen receptor beta (ER-beta) signaling pathway - cell viability counter screen (AID 1259380; active = well fitted curve in the direction sought with a large enough effect in the repeat runs; an effect the other way counts as inactive or inconclusive; also: nearly all actives have a fitted effect of over 30% in size; also: potency is read from the fitted curve at half-maximal effect). The following applies: ER-beta-bla HEK293T viability, CellTiter-Glo luminescence, 16 h; series mostly up to 92.4 µM. Put shortly: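 Same-well viability counter screen. Cells: ER-beta-UAS-bla HEK293T, plated 6 hr before compound, in 2% charcoal-stripped FBS. Compound exposure 16 hr, 37C; viability by CellTiter-Glo luminescence after 30 min at room temperature.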

Test [5] can be described thus: qHTS assay to identify small molecule antagonists of the estrogen receptor beta (ER-beta) signaling pathway - cell viability counter screen (AID 1259382; active = well fitted curve in the direction sought with a large enough effect in the repeat runs; an effect the other way counts as inactive or inconclusive; also: nearly all actives have a fitted effect of over 55% in size; also: potency is read from the fitted curve at half-maximal effect). The note with it: ER-beta-UAS-bla HEK293T viability, CellTiter-Glo luminescence, 16 h; series mostly up to 92.4 µM. Put shortly:
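Following a 6 hr plating period, HEK293T cells carrying a UAS-driven beta-lactamase reporter under ER-beta control received compounds and 1nM E2 (final). After 16 hr at 37C and 2 hr substrate loading, CellTiter-Glo luminescence indicated viability.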

For test [6], the target named is Estrogen receptor (Homo sapiens) (UniProt P03372). As to the kind of experiment: qHTS assay to identify small molecule agonists of the estrogen receptor alpha (ER-alpha) signaling pathway in the presence of an antagonist (AID 1259383). Also: top concentration of the series differs between compounds; nearly all actives have a fitted effect of over 15% in size. The note with it: VM7Luc4E2 cells, ERE-luciferase, +ICI-182,780, 22 h; series mostly up to 92.4 µM. Put shortly: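 Cells are hormone-deprived for 5 days (charcoal-stripped FBS, no phenol red), plated for 24hr, spiked with 10.0nM ICI-182,780, then dosed at 15 concentrations. After 22hr at 37C, ONE-Glo luminescence reports ERE-luciferase activity.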
Estrogen receptor (Homo sapiens), sequence (P03372 whole entry, looked up): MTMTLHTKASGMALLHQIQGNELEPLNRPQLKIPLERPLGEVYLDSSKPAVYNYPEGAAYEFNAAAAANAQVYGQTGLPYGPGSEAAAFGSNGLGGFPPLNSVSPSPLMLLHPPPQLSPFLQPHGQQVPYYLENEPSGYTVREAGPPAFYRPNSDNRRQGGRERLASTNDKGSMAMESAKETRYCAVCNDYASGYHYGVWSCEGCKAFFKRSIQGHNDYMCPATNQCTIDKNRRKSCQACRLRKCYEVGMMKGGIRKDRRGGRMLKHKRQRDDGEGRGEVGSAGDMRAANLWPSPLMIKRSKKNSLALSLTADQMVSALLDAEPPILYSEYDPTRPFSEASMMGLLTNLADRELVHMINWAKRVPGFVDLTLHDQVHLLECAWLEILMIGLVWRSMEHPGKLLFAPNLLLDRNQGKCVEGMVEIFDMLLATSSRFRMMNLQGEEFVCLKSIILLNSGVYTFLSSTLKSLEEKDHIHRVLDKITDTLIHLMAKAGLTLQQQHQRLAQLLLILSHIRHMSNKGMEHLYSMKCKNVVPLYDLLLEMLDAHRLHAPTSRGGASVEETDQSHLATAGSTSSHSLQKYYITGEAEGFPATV

Test [7] is described as follows: qHTS assay to identify small molecule agonists or antagonists of the thyroid stimulating hormone receptor (TSHR) signaling pathway - wild type cell line counter screen (AID 1259384). The following applies: HEK293 wild type, cAMP HTRF counter-screen, active compounds read high; series mostly up to 92.4 µM. Put shortly: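 Wild-type HEK293 cells were plated 18 h at 37 C/5% CO2, pin-dosed with compound plus Ro20-1724 medium, held 30 min at room temperature, then given cAMP-d2 and anti-cAMP-cryptate; fluorescence was read after 1 h. Fifteen concentrations, triplicate.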

Test [8] deals with Thyrotropin receptor (Homo sapiens) (UniProt P16473). As to the kind of experiment: qHTS assay to identify small molecule antagonists of the thyroid stimulating hormone receptor (TSHR) signaling pathway (AID 1259385). Also: nearly all actives have a fitted effect of over 20% in size. Also: potency is read from the fitted curve at half-maximal effect. The note with it: TSHR-HEK293 cAMP HTRF, TSH-stimulated antagonist mode; series mostly up to 92.4 µM. Put shortly:
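TSHR-HEK293 cells were plated and held 18 h at 37C/5% CO2, then given compound plus Ro20-1724 and stimulated with TSH at 1.5 ng/mL final. After 30 min at room temperature, cAMP was detected with cAMP-d2/anti-cAMP-cryptate (1 h) by fluorescence.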

Test [9] is described as follows: qHTS assay to identify small molecule agonists of the estrogen receptor alpha (ER-alpha) signaling pathway in the presence of an antagonist - cell viability counter screen (AID 1259386; active = well fitted curve in the direction sought with a large enough effect in the repeat runs; an effect the other way counts as inactive or inconclusive; also: nearly all actives have a fitted effect of over 30% in size; also: potency is read from the fitted curve at half-maximal effect). The note with it: VM7Luc4E2 viability, CellTiter-Fluor fluorescence, 22 h; series mostly up to 92.4 µM. Put shortly: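 Cells are starved of estrogens for 5 days in charcoal-stripped serum, seeded for 24hr and co-treated with ICI-182,780 (10.0nM final) and test compounds. After 22hr at 37C, viability is read as CellTiter-Fluor fluorescence.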

In test [10] the target is Progesterone receptor (Homo sapiens) (UniProt P06401). As to the kind of experiment: qHTS assay to identify small molecule agonists of the progesterone receptor (PR) signaling pathway (AID 1346784). Also: nearly all actives have a fitted effect of over 30% in size. The note with it: PR-UAS-bla HEK293T, beta-lactamase FRET ratio, 16 h; series mostly up to 92.4 µM. In a few lines:
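Compounds were tested for PR agonism in HEK 293T cells bearing a beta-lactamase gene under UAS control. Treatment lasted 16 hr at 37C; signal came from fluorescence of a FRET substrate.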

For test [11] the target is unchanged. As to the kind of experiment: qHTS assay to identify small molecule antagonists of the progesterone receptor (PR) signaling pathway (AID 1346795; active = well fitted inhibition curve with a large enough effect in the signal ratio in the repeat runs, not every such curve was filed as active; the % refers to the signal ratio; also: potency is read from the fitted curve at half-maximal effect). The note with it: PR-UAS-bla HEK293T, beta-lactamase FRET ratio, 16 h; series mostly up to 92.4 µM. In a few lines: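 In HEK293T cells bearing the PR-UAS-bla reporter, compound effects on promegestone-driven (1 nM) beta-lactamase expression are assessed after 16 hr using a fluorescent FRET substrate incubated 2 hr at room temperature.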

Test [12] is described as follows: qHTS assay to identify small molecule agonists of the progesterone receptor (PR) signaling pathway - cell viability counter screen (AID 1346799). Also: nearly all actives have a fitted effect of over 45% in size. Also: potency is read from the fitted curve at half-maximal effect. The note with it: PR-UAS-bla HEK293T viability, CellTiter-Glo luminescence, 16 h; series mostly up to 92.4 µM. Put shortly:
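Here, 3,000 PR-UAS-bla HEK293T cells per well were treated with compounds for 16 hr after a 6 hr preincubation at 37C and 5% CO2; cell viability is the CellTiter-Glo luminescence signal.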

Test [13] can be described thus: qHTS assay to identify small molecule antagonists of the TGF-beta/Smad signaling pathway - cell viability counter screen (AID 1346824; active = well fitted curve in the direction sought with a large enough effect in the repeat runs; an effect the other way counts as inactive or inconclusive; also: nearly all actives have a fitted effect of over 50% in size; also: potency is read from the fitted curve at half-maximal effect). The note with it: SBE-bla HEK293T viability, CellTiter-Glo luminescence; series mostly up to 76.8 µM. In a few lines: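 SBE-bla HEK 293T cells were plated overnight at 37 C, then given compounds in DMSO plus TGF-beta1 (added as 0.25 ng/mL solution) for 5 hr. After the bla read, CellTiter-Glo was added to the same wells and luminescence read after 30 min at room temperature.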

Test [14] is described as follows: qHTS assay to identify small molecule agonists of the TGF-beta/Smad signaling pathway - cell viability counter screen (AID 1346829; active = well fitted curve in the direction sought with a large enough effect in the repeat runs; an effect the other way counts as inactive or inconclusive; also: top concentration of the series differs between compounds; nearly all actives have a fitted effect of over 45% in size). The note with it: SBE-bla HEK293T viability, CellTiter-Glo luminescence, 5 h; series mostly up to 76.8 µM. Put shortly:
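Compound-treated SBE-bla HEK 293T cells (5 hr, 37 C) were assessed for viability with CellTiter-Glo in parallel with the reporter read.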

Test [15] deals with Thyrotropin-releasing hormone receptor (Homo sapiens) (UniProt P34981). As to the kind of experiment: qHTS assay to identify small molecule antagonists of the thyrotropin-releasing hormone receptor (TRHR) signaling pathway (AID 1346877; active = well fitted inhibition curve with a large enough effect in the repeat runs, not every such curve was filed as active). The note with it: TRHR-HEK293, TRH-induced calcium fluorescence, antagonist mode; series mostly up to 51.3 µM. In a few lines:
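Cells (TRHR-HEK293) are plated and kept 18 h at 37 °C/5% CO2. A calcium-sensitive dye is added for 2 h, compound follows for 5 min at room temperature, and TRH is then given at 1 nM final.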

For test [16] the target is unchanged. In words: qHTS assay to identify small molecule agonists of the thyrotropin-releasing hormone receptor (TRHR) signaling pathway (AID 1346891). The note with it: TRHR-HEK293 calcium fluorescence, agonist mode; series mostly up to 57.6 µM. Put shortly: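 Screening of agonists relied on calcium signalling in HEK293 cells expressing human TRHR: dye loading 2 h at 37 °C preceded compound addition and a 3-min fluorescence time course.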

Test [17] in a line: qHTS assay to identify small molecule antagonists of the progesterone receptor (PR) signaling pathway - cell viability counter screen (AID 1346798; active = well fitted curve in the direction sought with a large enough effect in the repeat runs; an effect the other way counts as inactive or inconclusive; also: nearly all actives have a fitted effect of over 50% in size; also: potency is read from the fitted curve at half-maximal effect). The note with it: PR-UAS-bla HEK293T viability, CellTiter-Glo luminescence, 16 h; series mostly up to 92.4 µM. In a few lines:
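Following a 4 hr attachment, PR-UAS-bla HEK293T cells in charcoal-stripped FBS medium were exposed to compounds with R5020 for 16 hr; CellTiter-Glo was added and luminescence read after 30 min at room temperature.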

The nature of test [18]: qHTS assay to identify small molecule agonists of the TGF-beta/Smad signaling pathway (AID 1346859; active = well fitted activation curve with a large enough effect in the signal ratio in the repeat runs, not every such curve was filed as active; the % refers to the signal ratio). The note with it: SBE-bla HEK293T, TGF-beta/Smad beta-lactamase reporter, 5 h; series mostly up to 76.8 µM. Put shortly:
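Each well held 4,000 SBE-bla HEK 293T cells incubated overnight before compound addition; 5 hr later the cleavable FRET substrate went on for 2 hr at room temperature, and fluorescence was read at two emissions.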

Test [19] deals with Estrogen receptor beta (Homo sapiens) (UniProt Q92731). As to the kind of experiment: qHTS assay to identify small molecule agonists of the estrogen receptor beta (ER-beta) signaling pathway (AID 1259377; active = well fitted activation curve with a large enough effect in the signal ratio in the repeat runs, not every such curve was filed as active; the % refers to the signal ratio). The following applies: ER-beta-UAS-bla HEK293T, beta-lactamase FRET ratio, 16 h; series mostly up to 92.4 µM. In a few lines:
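Read-out: beta-lactamase FRET fluorescence. Cell line: ER-beta-UAS-bla HEK293T in 2% charcoal-stripped FBS. Exposure: 16 hr at 37C. Substrate step: 2 h at room temperature.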

Test [20] concerns the target Androgen receptor (Homo sapiens) (UniProt P10275). As to the kind of experiment: qHTS assay to identify small molecule agonists of the androgen receptor (AR) signaling pathway in the presence of an antagonist (AID 1259381). Also: nearly all actives have a fitted effect of over 15% in size. The note with it: MDA-kb2 MMTV-luciferase, AR agonist + nilutamide, 16 h; series mostly up to 92.4 µM. In a few lines:
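Cells are MDA-kb2 (human breast carcinoma, MMTV-luc, AR/GR responsive). Nilutamide is present at 3.0uM final throughout; compounds are added at 15 concentrations and incubated 16hr at 37C before ONE-Glo luminescence detection.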

Progesterone receptor (Homo sapiens), sequence (P06401 whole entry, looked up): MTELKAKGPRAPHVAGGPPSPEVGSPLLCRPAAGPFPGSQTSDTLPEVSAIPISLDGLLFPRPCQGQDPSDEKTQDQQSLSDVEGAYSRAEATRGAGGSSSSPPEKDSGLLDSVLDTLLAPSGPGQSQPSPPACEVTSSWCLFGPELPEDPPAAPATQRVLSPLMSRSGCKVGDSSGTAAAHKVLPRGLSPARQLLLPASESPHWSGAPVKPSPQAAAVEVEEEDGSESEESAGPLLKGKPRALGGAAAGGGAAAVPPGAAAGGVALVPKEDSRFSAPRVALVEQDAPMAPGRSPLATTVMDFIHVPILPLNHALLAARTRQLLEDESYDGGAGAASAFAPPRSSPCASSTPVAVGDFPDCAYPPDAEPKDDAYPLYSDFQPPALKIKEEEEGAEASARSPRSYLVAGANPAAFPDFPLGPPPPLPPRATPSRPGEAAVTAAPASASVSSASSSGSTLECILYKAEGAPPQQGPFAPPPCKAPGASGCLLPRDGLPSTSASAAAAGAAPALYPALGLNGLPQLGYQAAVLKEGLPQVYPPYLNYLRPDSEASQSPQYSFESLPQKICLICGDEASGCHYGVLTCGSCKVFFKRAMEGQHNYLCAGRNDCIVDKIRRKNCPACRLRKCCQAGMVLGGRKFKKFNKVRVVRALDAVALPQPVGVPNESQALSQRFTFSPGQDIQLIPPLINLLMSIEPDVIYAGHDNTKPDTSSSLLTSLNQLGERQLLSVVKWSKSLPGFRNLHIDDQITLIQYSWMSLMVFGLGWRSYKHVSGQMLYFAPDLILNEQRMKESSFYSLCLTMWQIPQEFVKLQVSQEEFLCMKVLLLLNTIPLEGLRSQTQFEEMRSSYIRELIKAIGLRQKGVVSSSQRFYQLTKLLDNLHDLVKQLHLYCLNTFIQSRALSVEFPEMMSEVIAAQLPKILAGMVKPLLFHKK
Thyrotropin receptor (Homo sapiens), sequence (P16473 whole entry, looked up): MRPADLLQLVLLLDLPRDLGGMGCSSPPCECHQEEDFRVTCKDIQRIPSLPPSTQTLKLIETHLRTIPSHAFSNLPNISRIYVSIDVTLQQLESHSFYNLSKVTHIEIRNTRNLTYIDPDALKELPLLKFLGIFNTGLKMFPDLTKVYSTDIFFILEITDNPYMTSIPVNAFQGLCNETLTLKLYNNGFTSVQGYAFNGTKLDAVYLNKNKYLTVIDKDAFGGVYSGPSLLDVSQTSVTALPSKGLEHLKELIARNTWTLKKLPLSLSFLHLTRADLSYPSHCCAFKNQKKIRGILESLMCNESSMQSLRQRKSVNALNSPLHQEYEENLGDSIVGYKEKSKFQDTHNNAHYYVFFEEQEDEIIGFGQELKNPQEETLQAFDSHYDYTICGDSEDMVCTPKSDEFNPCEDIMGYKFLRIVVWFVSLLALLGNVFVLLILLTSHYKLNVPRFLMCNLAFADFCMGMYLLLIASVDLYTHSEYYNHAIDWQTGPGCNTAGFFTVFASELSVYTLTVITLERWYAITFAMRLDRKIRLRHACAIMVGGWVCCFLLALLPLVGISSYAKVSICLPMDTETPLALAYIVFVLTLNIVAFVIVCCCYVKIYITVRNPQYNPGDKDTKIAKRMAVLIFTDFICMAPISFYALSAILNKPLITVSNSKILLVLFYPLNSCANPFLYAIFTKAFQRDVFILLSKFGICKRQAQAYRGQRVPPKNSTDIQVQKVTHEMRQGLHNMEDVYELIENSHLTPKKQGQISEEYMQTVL
Thyrotropin-releasing hormone receptor (Homo sapiens), sequence (P34981 whole entry, looked up): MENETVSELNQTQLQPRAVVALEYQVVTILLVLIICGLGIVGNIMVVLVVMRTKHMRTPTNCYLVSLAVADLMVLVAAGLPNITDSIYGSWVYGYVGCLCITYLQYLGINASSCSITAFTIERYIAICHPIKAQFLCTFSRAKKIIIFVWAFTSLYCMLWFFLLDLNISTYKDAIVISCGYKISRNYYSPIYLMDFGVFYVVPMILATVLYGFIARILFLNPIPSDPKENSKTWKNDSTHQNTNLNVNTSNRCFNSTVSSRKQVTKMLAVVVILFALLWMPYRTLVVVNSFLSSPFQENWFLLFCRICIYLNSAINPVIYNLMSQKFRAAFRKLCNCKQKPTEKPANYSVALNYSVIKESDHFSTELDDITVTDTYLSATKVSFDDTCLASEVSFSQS
Androgen receptor (Homo sapiens), sequence (P10275 whole entry, looked up): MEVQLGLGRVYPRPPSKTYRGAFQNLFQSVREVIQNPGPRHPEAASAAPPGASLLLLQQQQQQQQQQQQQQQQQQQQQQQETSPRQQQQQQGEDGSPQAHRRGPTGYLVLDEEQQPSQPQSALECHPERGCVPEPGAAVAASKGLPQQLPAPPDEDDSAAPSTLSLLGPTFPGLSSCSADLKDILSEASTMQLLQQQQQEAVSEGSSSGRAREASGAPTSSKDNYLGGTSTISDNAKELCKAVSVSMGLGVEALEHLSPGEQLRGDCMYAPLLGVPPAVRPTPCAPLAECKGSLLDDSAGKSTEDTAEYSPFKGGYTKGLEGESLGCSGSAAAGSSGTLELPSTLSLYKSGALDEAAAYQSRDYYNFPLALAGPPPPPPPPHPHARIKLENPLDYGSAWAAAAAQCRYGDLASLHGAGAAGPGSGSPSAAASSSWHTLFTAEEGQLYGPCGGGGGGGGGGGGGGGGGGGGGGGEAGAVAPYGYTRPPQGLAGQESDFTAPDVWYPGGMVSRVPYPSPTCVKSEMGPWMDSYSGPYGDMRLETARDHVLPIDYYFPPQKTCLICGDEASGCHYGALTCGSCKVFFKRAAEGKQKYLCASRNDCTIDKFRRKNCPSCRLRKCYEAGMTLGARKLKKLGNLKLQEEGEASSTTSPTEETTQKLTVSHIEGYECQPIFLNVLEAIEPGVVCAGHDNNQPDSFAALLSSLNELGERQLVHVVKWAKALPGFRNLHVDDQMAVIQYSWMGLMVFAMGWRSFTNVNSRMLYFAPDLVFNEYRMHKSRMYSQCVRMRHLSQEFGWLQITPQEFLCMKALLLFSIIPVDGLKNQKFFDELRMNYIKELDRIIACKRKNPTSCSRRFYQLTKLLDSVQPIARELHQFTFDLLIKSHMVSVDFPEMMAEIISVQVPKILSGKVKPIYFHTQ

`COc1ccc(OC(=O)N(CC(=O)O)Cc2ccc(OCCc3nc(-c4ccccc4)oc3C)cc2)cc1`: the Potency result in test [1], in test [3], in [5], in test [6], in test [8] and in test [9] was “inactive” throughout. In addition, the Potency entry in [10], in [11], in test [12], in [13], in test [14] and in test [16] was “inactive” in each case. The Potency is 23.7 µM (active) in test [2] and 16.8 µM (active) in test [4]. For the same compound, the outcome in [7] and in test [15] was inactive.
With `CC(C)c1nc(CN(C)C(=O)N[C@H](C(=O)N[C@@H](Cc2ccccc2)C[C@H](O)[C@H](Cc2ccccc2)NC(=O)OCc2cncs2)C(C)C)cs1`, the Potency result in test [1], in test [3], in test [6], in test [8], in test [10] and in test [13] was “inactive” each time. The Potency entry in test [14], in test [18] and in test [16] was “inactive” throughout. For the same compound, the Potency in [4] was 15 µM (active); in [5] it was 21.1 µM (active); in test [9], 13.3 µM (active); in [17], 29.8 µM (active); in [12] it was 26.6 µM (active). Besides, the result in [15] was inactive.
Take `CN1C[C@H](C(=O)N[C@]2(C)O[C@@]3(O)[C@@H]4CCCN4C(=O)[C@H](Cc4ccccc4)N3C2=O)C[C@@H]2c3cccc4[nH]cc(c34)C[C@H]21`: the Potency entry in [1], in test [19], in [6], in test [10], in test [13] and in test [16] was “inactive” throughout. Moreover, the compound was classed as inactive in test [7] and in test [15]. Besides, the Potency in test [8] is 11.9 µM (active).
For the compound `Cc1ccc(OC(=O)c2ccccc2O)cc1`, the Potency entry in test [1], in test [3], in test [4], in test [5], in test [9] and in test [10] was “inactive” throughout. In addition, the Potency entry in test [11], in [17], in test [13], in [18] and in test [16] was “inactive” throughout. The result in [15] was inactive.
As to `COc1ccccc1NC(=O)c1cc2ccccc2cc1O`, the Potency in test [1] is 27.3 µM (active); in test [2] it was 17.2 µM (active); in test [4], 54.5 µM (active); in [11] it was 24.3 µM (active); in test [13], 49 µM (active). In addition, the Potency result in test [20], in test [6], in [9] and in test [18] was “inactive” throughout.
For `CCOC(C)=O`, the Potency result in [1], in [3], in [4], in test [5], in [6] and in test [8] was “inactive” throughout. Further, the Potency entry in [9], in test [10], in test [11], in test [17], in [12] and in test [13] was “inactive” each time. Besides, the Potency result in test [18] and in [16] was “inactive” in each case. Further, the compound was classed as inactive in [7] and in test [15].
